Hit rate of the full screen: of about 2,300 compounds, about 1,500 (65%) were called active. The set was probably picked from earlier hits. The list shows a part of the results. Results with a measured potency or affinity are listed apart. Values without a mark were called inactive. The rule behind the calls is not given here.
Experiment: replicating M. tuberculosis growth inhibition, dose response, non-replicating M. tuberculosis project, H37Rv (AID 492952);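 note: Mycobacterium tuberculosis grown in culture; growth inhibition read after a week of incubation; 0% = bacteria alone untreated and 100% = bacteria with high antibiotic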
Conditions: series mostly up to 50 µM; inhibition: at the top concentration

Structure (SMILES) | inhibition
O=c1cc(-c2ccccc2Cl)oc2c([N+](=O)[O-])c(O)cc(O)c12 | -1.85%
CCC1CCC(c2nnc(-c3ccc([N+](=O)[O-])cc3)o2)CC1 (stereo not given) | 10.4%
Cc1ccc(-c2nnc(Cc3ccc([N+](=O)[O-])cc3)o2)cc1 | -1.75%
Cc1nc(Cl)nc(N(C)c2ccccc2)c1[N+](=O)[O-] | 4.31%
COc1ccc(Cc2nnc(SCc3ccc([N+](=O)[O-])cc3)o2)cc1 | 4.06%
O=C1CCCCC1Sc1nnc(-c2ccc3c(c2)OCO3)o1 (stereo not given) | -1.32%
C(=C\c1ccccc1)/CSc1nc2ncccc2[nH]1 | 6.43%
O=C(CCSc1ccccc1)N1CCCC1 | 3.77%
CCCC(O)(CCC)C(=O)NNc1ccc(C)cc1 | 10.7%
CCS(=O)(=O)c1ncc(Cl)c(C(=O)Nc2ccc(S(=O)(=O)N3CCC(C)CC3)cc2)n1 | -3.77%
COc1ccc(CNC(=O)COC(=O)C2CC3C=CC2C3)cc1 (stereo not given) | 4.96%
CCCCNC(=O)Cc1ccc(C)cc1 | -4.22%
CC(C)CSc1nnc2c3ccccc3n(C)c2n1 | 1.04%
O=C(c1cc2ccccc2o1)c1nc2c(n1O)CCCCC2 | 5.04%
CCCCOC(=O)c1ccc(NC(=O)C2CCCO2)cc1 (stereo not given) | 20.4%
CCCOC(=O)c1ccc(NC(=O)C2C3C=CC(O3)C2C(=O)O)cc1 (stereo not given) | 3.84%
CCCOC(=O)c1ccc(NC(=O)Cc2cccs2)cc1 | 14%
O=C(Nc1ccccc1)c1ccc(Br)o1 | 12.3%
CC1CCN(S(=O)(=O)c2cccc(C(=O)Oc3ccc([N+](=O)[O-])cc3)c2)CC1 | -2.52%
C=CCN(CC=C)C(=O)Cc1ccc(F)cc1 | -3.08%
O=C(CCNc1cccc(F)c1)c1cccc([N+](=O)[O-])c1 | -0.17%
Nc1ccccc1C(=O)NNC1=C(C(=O)C(F)(F)F)CCC1 | -1.02%
COc1ccc(C)c2sc(NC(=O)CCS(=O)(=O)c3ccccc3)nc12 | 4.31%
Cc1ccc(-c2nnc(-c3cccs3)o2)cc1 | 0.17%
O=C(NC1CCCC1)c1cc(-c2cccs2)on1 | 1.34%

Structure (SMILES) | inhibition
CN1C(=O)CC(N2CCC(c3nc4ccccc4s3)CC2)C1=O (stereo not given) | -6.77%
CSc1ccc(COC(=O)CCS(=O)(=O)c2ccc(C)cc2)cc1 | 6.07%
COc1ccc(OCCOC(=O)CCS(=O)(=O)c2ccc(C)cc2)cc1 | 0.82%
O=C(CCS(=O)(=O)c1ccc(Cl)cc1)Oc1ccc2c(c1)OCO2 | 2.49%
O=C(COc1ccc(F)cc1)Nc1ccc2c(c1)OCCO2 | 25.3%
Cc1ccc(NC(=O)CC2SC3=NCCCN3C2=O)c(C)c1 (stereo not given) | 4.67%
CC(C)c1ccc(C2=C(O)c3ccccc3C(=O)C2=O)cc1 | -2.49%
CC1CCCN(CCSc2ccc(Cl)cc2)C1 (stereo not given) | 12.8%
CCOC(=O)Nc1ccc2c(c1)N(C(=O)CCN1CCOCC1)c1ccccc1S2=O (stereo not given) | 2.63%
Cc1ccc(C(=O)CCC2CCCC2=O)cc1 (stereo not given) | -3.32%
NCCCN1CCOCC1 | -1.85%
CC(CN1CCOCC1)OC(=O)c1ccc2c(c1)OCCO2 (stereo not given) | 0.51%
CCOC(=O)C1CCN(CCCSc2ccc(Cl)cc2)CC1 | -0.24%
Clc1ccc(SCCCCN2CCNCC2)cc1 | 4.18%
O=Cc1ccc(-c2ccc(Cl)cc2Cl)[nH]1 | 22.4%
O=C(CCCSc1nc2ccccc2s1)NCc1ccco1 | -2.55%
Fc1ccc(COc2ccc(-c3nnco3)cc2)cc1 | 0.98%
COC(=O)CCSCc1cn2cc(Cl)ccc2n1 | -0.87%
Cc1cc2n(n1)SC(Nc1ccccc1)N2 (stereo not given) | 3.35%
CC(C)n1c(=S)[nH]c2ccccc2c1=O | 3.34%
CC(C)(C)NCc1cc(Br)ccc1OC1CCCC1 | 4.3%
COc1ccc(-n2c3c(cc(C(=O)NNc4ccccc4)c2=O)C(=O)CC(C)(C)C3)cc1 | -1.68%
Clc1ccccc1OCc1nnc(-c2ccccc2)o1 | 4.87%
c1ccc(Cc2nnc(-c3ccccc3)o2)cc1 | 2.02%
O=C1NC(=S)S/C1=C\c1ccc(SCc2ccco2)o1 | -0.39%

Structure (SMILES) | inhibition
CN(CC(=O)Nc1ccc(Cl)cc1)C1CCCCC1 | -1.09%
COc1ccc(OCCCC(=O)Nc2ccc(N3CCOCC3)cc2)cc1 | -1.48%
Cc1ccc(C(=O)C=CNNC(=O)c2ccccc2)cc1 | 10.6%
O=C(C1CCN(C2CC(=O)N(Cc3ccccc3)C2=O)CC1)N1CCCCCC1 (stereo not given) | -5.07%
CC(C)CN(Cc1c(O)ccc2ccccc12)CC(C)C | 5.53%
O=C(NCCSc1ccccc1)c1ccc(Br)cc1 | -3.27%
COc1ccc(C(=O)C=CNNC(=O)c2ccc(Cl)cc2)cc1 | 1.86%
COc1ccccc1CCNC(=O)c1ccc(C)o1 | 3.56%
CCOc1ccc(NC(=O)CCNC(=O)c2ccc(Br)cc2)cc1 | 11.1%
O=C(Oc1cccc2cccnc12)c1cccc(-n2cnnn2)c1 | -0.76%
Cc1ccc(C2=N/C(=C\c3cccnc3)C(=O)O2)cc1 | -1.93%
Cc1cccc(C2=N/C(=C\c3cccnc3)C(=O)O2)c1 | 0.69%
CN(CCCCOc1ccc(F)cc1)Cc1ccccc1 | -6.23%
CN(CCOCCOc1ccc(F)cc1)Cc1ccccc1 | -0.16%
O=C1CC(N2CCN(c3ccccc3)CC2)C(=O)N1CCc1ccccc1 (stereo not given) | 3.41%
CC(NC(=O)COc1ccccc1F)C1CC2CCC1C2 (stereo not given) | 10.3%
O=C(COc1ccccc1)NC1CCCCC1 | 4.93%
O=C(NCCC1=CCCCC1)c1coc(=O)c(Br)c1 | -8.02%
COc1cc(/C=N/Nc2cccc3cccnc23)cc(OC)c1O | 0.63%
COc1ccc(OCC(=O)Nc2ccc(N3CCN(C(=O)c4ccco4)CC3)cc2)cc1 | 2.2%
COc1ccc(N2CCN(CC(=O)NC(=O)NC(C)(C)C)CC2)cc1 | -7.18%
CN(C)Cc1ccccc1Sc1ccc(Br)cc1 | 4.09%
CC1CCCN(CCCOc2ccc([N+](=O)[O-])cc2)C1 (stereo not given) | -7.03%
O=C1c2ccccc2C(=O)N1CCOc1ccc(F)cc1 | -6.11%
COc1ccc(N=Cc2nc(-c3ccccc3)oc2OC(C)=O)cc1 | 9.7%

Structure (SMILES) | inhibition
COc1ccccc1N=Cc1nc(-c2ccccc2)oc1OC(C)=O | 9.47%
CC1(C)CC(=O)C2=C(C1)OC(N)=C([N+](=O)[O-])C2c1ccc(C#N)s1 (stereo not given) | 25.2%
C/C(=N\NC(=O)COc1cccc(C)c1)c1ccc2ccccc2c1O | 5.19%
Cc1ccc(N2C(=O)CC(Sc3nccc(C)n3)C2=O)cc1 (stereo not given) | 3.55%
COc1cccc(C(=O)C2CCCN(CC3=Cc4cc(OC)ccc4OC3)C2)c1 (stereo not given) | 9.31%
COc1cccc(CC2(CO)CCCN(Cc3sc(N4CCCC4)nc3Cl)C2)c1 (stereo not given) | 0.34%
CCOC(=O)N1CCC(NC(=O)C2CCN(c3nc(-c4ccc(OC)cc4)no3)CC2)CC1 | -1.07%
O=C(CCC1CCCC1)NCc1ccccn1 | -3.52%
CN1C(=O)CC(Sc2ccccc2C(=O)O)C1=O (stereo not given) | -2.37%
C/C(=C\C(=O)c1ccc(Br)cc1)NNC(=O)c1ccccc1 | 20.2%
CC(C)=CC1C(C(=O)Nc2ccc(Br)cn2)C1(C)C (stereo not given) | 8.89%
Cn1[nH]c(-c2ccccc2)c(/C=N/O)c1=O | 3.15%
CCOc1ccc(NCC(=O)c2ccc(C)cc2)cc1 | 11.1%
COc1ccc(C(O)CNc2ccc(C)cc2)cc1 (stereo not given) | -0.87%
CCOc1ccc(NC(=O)Cn2sc3nc(C)cc(C)c3c2=O)cc1 | -4.28%
O=C1CCC(=O)N1CNc1ccc(Oc2ccccc2)cc1 | -6.19%
CCOC(=O)CCSc1n[nH]c(=S)s1 | 0.83%
CC(=O)N1CCN(C(=O)CC2OC(=O)c3ccccc32)CC1 (stereo not given) | -6.89%
CCn1ccc(C(=O)Nc2cccc(Cl)c2)n1 | -3.96%
COc1ccc(CC(=O)OCC(=O)Nc2ccc(Br)cc2)cc1 | -4.73%
O=C(COC(=O)CC1CCCC1)Nc1ccc(Cl)cn1 | 0.61%
O=C(O)c1ccc(NCc2ccc(Br)cc2)cc1 | 1.94%
O=C(COc1ccccc1)Nc1ccc(Cl)cn1 | 4%
COc1ccccc1C(=O)OCC(=O)Nc1ccc(Cl)cn1 | 6.92%
O=C(COc1ccc(Br)cc1)N/N=C1/SCC(=O)N1Cc1ccco1 | 0.21%

Structure (SMILES) | inhibition
Cc1ccc(OCC(=O)Nc2ccc([N+](=O)[O-])cc2)cc1 | 4.13%
O=C(CCC1CCCC1)Nc1ccc(Br)cn1 | -6.11%
O=C(OCC#CCSc1nnc(-c2ccncc2)o1)c1cccs1 | 8.48%
OC(C#CCN1CCOCC1)c1cccs1 (stereo not given) | 17.4%
O=C(NCc1cccs1)c1ccc([N+](=O)[O-])cc1 | 17.9%
Nc1ccc(C(=O)N/N=C\C=C\c2ccc([N+](=O)[O-])cc2)cc1 | -1.89%
CCOC(=O)c1csc(NC(=O)COc2ccc(Cl)cc2Cl)n1 | 2.42%
O=C(N/N=C/c1cc(Br)ccc1O)c1ccccc1Cl | -1.46%
O=C(NCc1ccc(Cl)cc1)c1n[nH]c([N+](=O)[O-])c1Cl | -6.89%
COC(=O)COc1ccc(S(=O)(=O)NCc2ccc3c(c2)OCO3)cc1 | 14%
O=C1NC(Cc2c[nH]c3ccccc23)C(=O)N1CCOc1ccccc1 (stereo not given) | -4.22%
Cc1cc(Cl)ccc1N(CC(=O)NCc1ccccc1)S(C)(=O)=O | 2.63%
c1ccc(-c2nnc(SCc3cn4ccsc4n3)o2)cc1 | 0.98%
Fc1ccc(-c2nnc(CSc3nnc(-c4cccs4)o3)o2)cc1 | 8.56%
CCn1cc(C(=O)NC(C)C23CC4CC(CC(C4)C2)C3)cn1 (stereo not given) | -7.28%
CCOC(=O)Nc1ccc2c(c1)N(C(=O)CCCl)c1ccccc1[S@]2=O | 13.7%
CN(C)CCC(=O)N1c2ccccc2Sc2ccc(Cl)cc21 | 2.62%
Cc1ccc(C)c(NC(=O)COC(=O)c2cc3ccccc3oc2=O)c1 | 6.08%
O=Cc1coc2ccc3ccccc3c2c1=O | 0.34%
CCOc1ccccc1OC(=O)c1cc2ccccc2oc1=O | 27.5%
CC1(c2nnc(Cc3ccccc3)o2)CC(c2ccccc2[N+](=O)[O-])=NO1 (stereo not given) | 3.65%
C/C(=N\O)c1cc(Cl)ccc1O | 0.24%
CC(C)=CCN1CCN(Cc2cn(C(C)C)c3ccccc23)CC1CCO (stereo not given) | 5.98%
O=[N+]([O-])c1ccc(N2CCCCCC2)c2nonc12 | 10.1%
CCOc1ccc(-c2ccc(C=O)o2)c([N+](=O)[O-])c1 | -3.32%

Reference: PubChem BioAssay AID492952 (Southern Research Specialized Biocontainment Screening …, 2010)
